From PubChem BioAssay
NTMT1 inh: Primary qHTS for Inhibitors of N-terminal methyltransferase 1 (NTMT1): MTaseGlo Assay; NTMT1 MTase-Glo SAH luminescence, purified enzyme; Potency, µM (titrated, usually from 114 µM), actives largely listed as inhibitors; 2.5% of 59,000 active; AID 1645870, 2021; further: nearly all actives have a fitted effect of over 65% in size
Target sequence (Q9BV86 whole entry, looked up): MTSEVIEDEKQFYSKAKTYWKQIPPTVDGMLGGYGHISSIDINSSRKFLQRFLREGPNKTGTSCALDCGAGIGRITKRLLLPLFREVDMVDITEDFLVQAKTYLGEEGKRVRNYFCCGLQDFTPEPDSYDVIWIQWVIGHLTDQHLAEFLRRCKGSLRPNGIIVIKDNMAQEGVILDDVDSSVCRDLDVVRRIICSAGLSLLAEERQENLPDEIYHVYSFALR
HTT-AS promoter: Primary qHTS for Identification of Small Molecule Activators of Huntingtin-Antisense Promoter Activity | HEK293 HTT-AS promoter firefly luciferase reporter, 24 h; response scale: percent change from vehicle, -100% = no light | Potency, µM (top dose mostly 57.5 µM), usual class: activators | 0.24% of 48,000 active | AID 1508624, 2021; further: nearly all actives have a fitted effect of over 55% in size
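Quantitative HTS used concentration series of up to 57.5 uM final on HEK293 luciferase reporter cells, 24 h at 37 degrees C. Readout was Dual-Glo firefly luminescence.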
HTT promoter inh: Primary qHTS for Identification of Small Molecule Inhibitors of Huntingtin Promoter Activity. HEK293 HTT promoter firefly luciferase reporter, 24 h. Potency, µM (titrated, usually from 57.5 µM), usual class: inhibitors. 0.93% of 48,000 active; further: nearly all actives have a fitted effect of over 50% in size
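HEK293 Fluc reporter, 2,500 cells/well, 24 h pre-culture; cpds up to 57.5 uM final, 24 h 37 degrees C; Dual-Glo, 10 min RT; normalized vehicle = 0%, zero RLU = -100%.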
DYRK1A inh-1: Assay for Inhibitors of Dual-Specificity Tyrosine-(Y)-Phosphorylation Regulated Kinase 1A (Kinase-Glo assay) | shares compounds with NTMT1 inh | recombinant DYRK1A, Kinase-Glo ATP depletion luminescence | Potency, µM (titrated, usually from 76.9 µM), actives largely listed as inhibitors | 80% of 100 active | AID 2705, 2010
CLK4 RBC: Kinase Inhibition Study on Inhibitors of CDC-like Kinase 4 (Reaction Biology data): SAR round 2; 100% of 65 active; Potency, µM, hits mostly inhibitors; shares compounds with NTMT1 inh; AID 504421, 2011; Reaction Biology kinase assay, 10 uM ATP; calls by dose curve
DYRK1A inh-2: Kinase Inhibition Study on Inhibitors of Dyrk1a (Reaction Biology data) | 90% of 65 active | Reaction Biology kinase assay, 10 uM ATP | AID 504424, 2011 | Potency, µM, hits mostly inhibitors | shares compounds with NTMT1 inh;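 active means compounds that showed inhibition of Dyrk1a and received a fitted potency; inactive means compounds that showed no inhibition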
CLK2 RBC: Kinase Inhibition Study on Inhibitors of CDC-like Kinase 2 (Reaction Biology data) | shares compounds with NTMT1 inh | AID 504427, 2011 | 90% of 65 active | Potency, µM, actives largely listed as inhibitors | Reaction Biology kinase assay, 10 uM ATP;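 active means compound that inhibits Clk2 kinase in the dose series, with an IC50 potency reported; inactive means no inhibition seen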
CLK3 inh: Kinase Inhibition Study on Inhibitors of CDC-like Kinase 3 (Reaction Biology data) | Potency, µM, most hits filed as inhibitors | 40% of 65 active | AID 504428, 2011 | recombinant CLK3 kinase assay, 10 uM ATP | shares compounds with NTMT1 inh;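 active means compounds that inhibited Clk3 enough in the ten-dose series to give a half-maximal potency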
DYRK1B RBC: Kinase Inhibition Study on Inhibitors of Dyrk1b (Reaction Biology data); Recombinant Dyrk1b kinase assay, 10 uM ATP; shares compounds with NTMT1 inh; 80% of 65 active; Potency, µM, most hits filed as inhibitors;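 active means compounds whose dose response shows an inhibitor phenotype against the kinase Dyrk1b; inactive means compounds showing no inhibitor phenotype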
CLK1 inh: Kinase Inhibition Study on Inhibitors of CDC-like Kinase 1 (Reaction Biology data). shares compounds with NTMT1 inh. recombinant Clk1 kinase assay, 10 uM ATP. Potency, µM, most hits filed as inhibitors. 90% of 65 active;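 active means compounds that block the splicing kinase Clk1 enough to give a fitted half-inhibition concentration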
USP2 K63 confirm: Confirmation Assay for Inhibitors of Ubiquitin-specific Protease USP2a Using CHOP2 as the Reporter: K633 | shares compounds with NTMT1 inh | USP2 cleavage of DiUb K63-3IQF, fluorescence kinetic | Potency, µM (top dose mostly 57.5 µM), usual class: inhibitors | 80% of 30 active
Casp6 counter: qHTS for Inhibitors of Ubiquitin-specific Protease USP2a Using CHOP2 as the Reporter: Caspase 6 Assay; shares compounds with NTMT1 inh; Caspase 6 enzyme, Caspase-Glo 6 luminescence; activity change, negative = inhibition, % at 46.1 µM; 30 tested, under 10 active
NNMT counter: Counterscreen qHTS for Inhibitors of N-terminal methyltransferase 1 (NTMT1): NNMT MTaseGlo assay; 10% of 120 active; shares compounds with NTMT1 inh; NNMT MTase-Glo luminescence, SAH detection; Potency, µM (highest dose often 57.1 µM), usual class: inhibitors
Target sequence (P40261 whole entry, looked up): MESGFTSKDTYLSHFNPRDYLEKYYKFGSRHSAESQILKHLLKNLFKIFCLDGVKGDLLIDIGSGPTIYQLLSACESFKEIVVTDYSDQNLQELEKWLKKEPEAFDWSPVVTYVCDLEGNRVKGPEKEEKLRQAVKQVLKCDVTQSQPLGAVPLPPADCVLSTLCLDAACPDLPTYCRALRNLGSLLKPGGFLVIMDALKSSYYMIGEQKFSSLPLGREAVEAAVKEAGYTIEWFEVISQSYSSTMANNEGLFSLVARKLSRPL
Of the large screens only hits and unclear results are named; the others gave an inactive call (follow-up assays come after a bar, where shown). The sample as a whole holds a higher share of hits than the screen did. Unless noted, the call rests on the fitted dose curve; in most records, active means well fitted curve in the direction sought with a large enough effect; inconclusive means small, poorly fitted or top-dose-only effect, or another doubt; inactive means no such curve, though single readings can be large; an effect the other way counts as inactive or inconclusive.

COc1c(C(C)C)c(O)c(O)c2c1C(OC)[C@H]1OC(=O)[C@@]23CCCC(C)(C)[C@H]13 (stereo not given in full)	none (no result: HTT-AS promoter, HTT promoter inh) | NNMT counter inactive
Cc1nc(C)c(-c2ccc3ncnc(NCCc4cnc[nH]4)c3c2)s1	NTMT1 inh inconclusive (no result: HTT-AS promoter, HTT promoter inh) | DYRK1A inh-1 26µM
CCOc1cc(N2CCC(O)CC2)ccc1Nc1ncc2c(n1)N(C)c1ccccc1C(=O)N2C	NTMT1 inh inconclusive
Cc1nc(CN(C)c2ncnc3ccc(-c4ccc5c(c4)OCO5)cc23)cs1	NTMT1 inh 7.9µM (no result: HTT-AS promoter, HTT promoter inh) | DYRK1A inh-1 0.041µM
CCOC(=O)c1cccc(NC(=O)Nc2ccc3c(c2)N(C)C(=O)c2ccccc2S3)c1	HTT promoter inh inconclusive
Nc1ncnc2c([C@@H]3N[C@H](CO)[C@@H](O)[C@H]3O)c[nH]c12	none (no result: HTT-AS promoter, HTT promoter inh)
Cc1cc(C)cc(NC(=O)c2sc3nc(-c4cc5ccccc5oc4=O)[nH]c(=O)c3c2C)c1	none
O=C(Nc1ccc(S(=O)(=O)Nc2nccs2)cc1)c1cc(-c2ccccc2)nc2ccccc12	none (no result: HTT-AS promoter, HTT promoter inh) | USP2 K63 confirm 1.7µM | Casp6 counter inactive
CC(=O)Nc1ccc(S(=O)(=O)Nc2nccs2)cc1	none (no result: HTT-AS promoter, HTT promoter inh) | USP2 K63 confirm inactive | Casp6 counter inactive
Cc1cc(CNc2ncnc3ccc(-c4ccc5c(c4)OCO5)cc23)c(C)o1	NTMT1 inh inconclusive (no result: HTT-AS promoter, HTT promoter inh) | DYRK1A inh-1 0.37µM | CLK4 RBC 0.44 | DYRK1A inh-2 0.58µM | CLK2 RBC 15µM | CLK3 inh inactive | DYRK1B RBC 4.9µM | CLK1 inh 0.86µM
COc1ccc(-c2nc(CSCC(=O)N3CCN(c4ccc(OC)cc4)CC3)c(C)o2)cc1	HTT promoter inh inconclusive
OCc1ccc(-c2ccc3ncnc(NCCc4cnc[nH]4)c3c2)o1	NTMT1 inh inconclusive (no result: HTT-AS promoter, HTT promoter inh) | DYRK1A inh-1 23µM
c1nc(NCCc2cnc[nH]2)c2ccc(-c3ccc4c(c3)OCO4)cc2n1	none (no result: HTT-AS promoter, HTT promoter inh) | DYRK1A inh-1 23µM
Cc1ccc(S(=O)(=O)Nc2cnccc2C(=O)Nc2nc(-c3ccc(-c4ccccc4)cc3)cs2)cc1	none (no result: HTT-AS promoter, HTT promoter inh) | USP2 K63 confirm 1.7µM | Casp6 counter inactive
CCn1c(-c2nonc2N)nc2c(C#CCO)ncc(OCCCN)c21	none (no result: HTT-AS promoter, HTT promoter inh)
CN1CCCC1CCNc1ncnc2ccc(-c3ccc4c(c3)OCO4)cc12 (stereo not given)	none (no result: HTT-AS promoter, HTT promoter inh) | DYRK1A inh-1 4.1µM | CLK4 RBC 7.1 | DYRK1A inh-2 5.6µM | CLK2 RBC 8.6µM | CLK3 inh inactive | DYRK1B RBC 8.2µM | CLK1 inh 5.2µM
CN1CCN(C(=O)c2ccc3cc(CCNc4ncnc5ccc(C#N)cc45)ccc3c2)CC1	none (no result: HTT-AS promoter, HTT promoter inh)
O=C1CCCC2=C1C(c1[nH]ncc1Cl)N=C(Nc1nc3ccc(Cl)cc3o1)N2 (stereo not given)	none (no result: HTT-AS promoter, HTT promoter inh)
Cn1cc(-c2c[nH]c3ncnc(N4CCOCC4)c23)cn1	none (no result: HTT-AS promoter, HTT promoter inh)
Cc1ccc(CN(C(=O)c2ccc(C(C)(C)C)cc2)c2ccccn2)o1	HTT promoter inh inconclusive
Cc1ccc(OCCn2c(CCNC(=O)c3ccc(C(F)(F)F)cc3)nc3ccccc32)cc1	none (no result: HTT-AS promoter, HTT promoter inh)
